# Test results taken from PubChem BioAssay AID2634 (National Center for Advancing Translational Sciences (NCATS), 2010).
# Inconclusive results are not listed. Calls of active or inactive are those of the source.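 How the source made its calls: active means compounds whose potency, the dose giving half inhibition, is below 20 µM; inconclusive means compounds meeting neither the active nor the inactive rule; inactive means potency over 20 µM or below 50% inhibition when unfitted.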
# Biological target: Integrin alpha-IIb (Homo sapiens) (UniProt P08514)
# Sequence (P08514 whole entry, looked up): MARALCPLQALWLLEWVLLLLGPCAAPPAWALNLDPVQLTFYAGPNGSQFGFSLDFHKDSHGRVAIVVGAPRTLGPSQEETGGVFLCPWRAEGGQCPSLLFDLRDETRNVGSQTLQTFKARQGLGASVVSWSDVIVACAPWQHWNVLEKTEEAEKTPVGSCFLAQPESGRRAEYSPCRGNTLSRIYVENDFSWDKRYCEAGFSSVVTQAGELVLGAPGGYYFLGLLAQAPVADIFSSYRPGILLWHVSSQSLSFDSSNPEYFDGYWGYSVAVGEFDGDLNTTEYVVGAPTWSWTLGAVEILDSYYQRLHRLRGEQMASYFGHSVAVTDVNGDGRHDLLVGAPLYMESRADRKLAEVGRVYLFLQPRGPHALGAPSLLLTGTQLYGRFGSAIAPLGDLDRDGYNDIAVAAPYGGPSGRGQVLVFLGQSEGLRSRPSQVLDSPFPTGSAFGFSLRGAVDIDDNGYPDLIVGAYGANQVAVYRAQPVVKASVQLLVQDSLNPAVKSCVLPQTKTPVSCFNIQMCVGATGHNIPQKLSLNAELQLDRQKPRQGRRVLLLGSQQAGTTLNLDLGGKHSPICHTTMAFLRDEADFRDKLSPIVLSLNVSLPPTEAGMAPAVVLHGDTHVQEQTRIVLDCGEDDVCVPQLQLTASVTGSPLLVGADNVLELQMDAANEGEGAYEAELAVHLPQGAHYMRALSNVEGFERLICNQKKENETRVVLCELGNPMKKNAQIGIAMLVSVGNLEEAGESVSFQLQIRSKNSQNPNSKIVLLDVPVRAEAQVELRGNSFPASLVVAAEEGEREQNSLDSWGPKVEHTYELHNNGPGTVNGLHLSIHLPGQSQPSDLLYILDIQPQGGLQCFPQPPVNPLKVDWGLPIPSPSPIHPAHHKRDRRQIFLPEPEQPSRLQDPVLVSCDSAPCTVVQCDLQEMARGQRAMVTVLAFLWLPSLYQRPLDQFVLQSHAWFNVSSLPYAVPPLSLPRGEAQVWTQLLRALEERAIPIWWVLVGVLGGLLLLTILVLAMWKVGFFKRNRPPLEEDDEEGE
# Assay: Platelet Adhesion Secondary Assay for Inhibitors of Platelet Integrin alphallb-beta3
# Conditions: human platelet adhesion to fibrinogen, calcein fluorescence; at 30 µM, stronger effect = higher value unless noted
# Description: NIH Molecular Libraries Probe Production Network [MLPCN] NIH Chemical Genomics Center [NCGC] MLPCN Grant: 1 R03 MH083257-01 Assay Provider: Barry Coller, Rockefeller University NCGC Assay Overview: The alphaIIbbeta3 receptor plays a vital role in hemostasis and thrombosis, where receptor deficiency causes the hemorrhagic disorder, Glanzmann thrombasthenia, and uncontrolled receptor activation causes thrombosis and blood vessel occlusion. Small molecule inhibitors of alphaIIbbeta3, tirofiban and eptifibatide, have undesirable side effects thought to arise from conformational changes in alphaIIbbeta3. These changes transiently activate the receptor to cause spontaneous platelet aggregation and thrombus formation. […] This secondary assay measures the binding of human plates to fibrinogen, an extracellular matrix protein (Blue et al., 2008). Platelets were loaded with a fluorescent dye, calcein, and added to fibrinogen-coated plates. Following incubation, unbound platelets were removed by washing and bound platelets were detected by measuring fluorescence intensity. Inhibitors of alphaIIbbeta3 block platelet binding to fibrinogen and result in a decrease in fluorescence intensity.
# NCGC Assay Protocol Summary: Human fibrinogen (50 ug/mL) in Tris/saline (100 mM NaCl, 50 mM Tris/HCl, pH 7.4; American Diagnostica, Stamford, CT) was added to black, clear-bottom, untreated polystyrene, nonsterile 384-well microtiter plate wells (Corning no. 3711; Acton, MA) using a peristaltic microplate dispenser (WellMate; Matrix, Hudson, NH). After incubating at 22 C for 1 hour, plates were washed 4 times with Tris/saline using an automated plate washer (ELX405; Bio-Tek, Winooski, VT), and wells were then blocked with HBMT (138 mM NaCl, 12 mM NaHCO3, 10 mM HEPES, 2.7 mM KCl, 0.4 mM NaH2PO4, 0.1% glucose, 0.35% BSA, pH 7.4) for at least 1 hour. After 2 additional washes, 15 uL HBMT was allowed to remain in each well. Compounds were added to the wells with a liquid handling robot (MiniTrak V; PerkinElmer, Wellesley, MA) using a pin tool (VP Scientific, San Diego, CA) that added 0.1 uL compound in DMSO. Fifteen microliters 5E11/L calcein-labeled platelets were then added (2.5E11/L final concentration). After 1 hour of adhesion, wells were washed 4 times with HBMT-CaCl2/MgCl2 and the plates were read by an Envision (Perkin Elmer) to detect calcein fluorescence (490 nm excitation and 515 nm emission). Positive controls consisted of wells containing platelets without compounds. Negative controls were wells containing platelets and known inhibitors of alphaIIbbeta3, including mAbs 7E3 and 10E5, and EDTA. Reference Blue R, Murcia M, Karan C, Jirouskova M, and Coller BS. Application of high-throughput screening to identify a novel alphaIIb-specific small- molecule inhibitor of alphaIIbbeta3-mediated platelet interaction with fibrinogen. Blood. 2008, 111(3):1248-56
SMILES,inhibition,outcome
Cc1nn2c(=O)cc(N3CCNCC3)nc2s1,20% (inactive),–
CCc1nn2c(=O)c(F)c(N3CCNCC3)nc2s1,"41% [inhibition, at 100 µM, stronger effect = higher value]",inactive
CCc1nn2c(=O)c(C)c(N3CCNCC3)nc2s1,"55% [inhibition, at 100 µM, stronger effect = higher value]",inactive
CCc1nn2c(=O)cc(N3CCN(C)CC3)nc2s1,23% (inactive),–
CCc1nn2c(=O)cc(N3CCNCC3)nc2s1,35% (inactive),–
